Compounds with a hit are over-represented: about 3.2% of the library has one in this group of screens.
ERa coact inh: ER-alpha (human) coactivator binding inhibition. P03372. TR-FRET ER-alpha LBD / SRC-1 peptide, estradiol-bound. inhibition, % at 25.6 µM. 86,000 compounds, 1.7% hits. AID 629; in the data active = inhibition above about 50%;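 note: 0% = receptor plus peptide control and 100% = peptide only without receptor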
Target sequence (P03372 whole entry, looked up, the tested form may be a part): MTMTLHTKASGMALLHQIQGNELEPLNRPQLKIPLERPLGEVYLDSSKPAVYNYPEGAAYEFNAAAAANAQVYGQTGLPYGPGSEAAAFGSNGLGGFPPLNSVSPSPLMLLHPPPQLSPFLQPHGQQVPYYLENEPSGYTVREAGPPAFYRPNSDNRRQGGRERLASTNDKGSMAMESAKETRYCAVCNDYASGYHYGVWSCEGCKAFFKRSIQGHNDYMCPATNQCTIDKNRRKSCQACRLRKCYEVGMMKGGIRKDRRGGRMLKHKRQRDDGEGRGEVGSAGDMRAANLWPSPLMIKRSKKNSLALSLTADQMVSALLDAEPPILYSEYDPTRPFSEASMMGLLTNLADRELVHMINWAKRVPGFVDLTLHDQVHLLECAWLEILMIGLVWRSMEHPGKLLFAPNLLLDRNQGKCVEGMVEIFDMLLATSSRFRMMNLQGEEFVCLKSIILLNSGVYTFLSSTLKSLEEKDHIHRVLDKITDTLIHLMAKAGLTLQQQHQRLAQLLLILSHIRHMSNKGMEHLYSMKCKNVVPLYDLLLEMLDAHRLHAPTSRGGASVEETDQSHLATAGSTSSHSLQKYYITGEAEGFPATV
FAK inh: blocks human focal adhesion kinase activity | Q05397 | biochemical FAK kinase activity assay | inhibition, %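 (tested at 7 µM)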 | 97,000 compounds, 0.84% hits | AID 727; in the data active = inhibition above about 19%;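 note: 0% = DMSO and 100% = reference compound high control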
ERa SRC1 pot: ER-alpha (human) coactivator binding potentiation; P03372; TR-FRET ERalpha-LBD/SRC-Cy5 coactivator binding, 2 h; 100 = basal binding, no effect; coactivator binding (% of control), % at 25.6 µM; 86,000 compounds, 1.3% hits; in the data active = activity above about 200%;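 note: binding measured in presence of low estradiol as agonist stimulus; 0% = peptide alone without receptor and 100% = receptor with peptide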
ERb coact inh: blocks coactivator binding to human estrogen receptor beta. inhibition, % at 25.6 µM. AID 633. 86,000 compounds, 1.3% hits. TR-FRET ER-beta LBD / SRC1-Cy5 peptide binding; receptor agonist-loaded with 1 µM estradiol;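 active = compounds whose percent inhibition of the receptor-coactivator binding signal exceeds about 50% in the single-dose screen, limit read from the data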;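 note: 0% = receptor plus peptide wells without compound and 100% = peptide-only wells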
Numbers without * were called inactive; / = not tested or not shown; [ ] = remark or other dose.

SMILES | ERa coact inh | FAK inh | ERa SRC1 pot | ERb coact inh
COc1ccc(NC(=O)c2ccco2)cc1NC(=O)c1ccc(Br)o1 | -4 | -8 | 104 | -1
CNC(=O)c1c(NC(=O)c2nc3ccccc3s2)sc2c1CCC2 | 72*[fluorescence artefact?] | -3 | 61 | 53*
Cc1ccccc1OCc1nc2ccccc2c(=O)n1NC(=O)c1ccco1 | -1 | 0 | 103 | -2
O=C(CSc1oc(-c2ccco2)nc1S(=O)(=O)c1ccc(Cl)cc1)NCC1CCCO1 (configuration not stated) | 54*[fluorescence artefact?] | 0 | 44 | 43
O=C1c2ccccc2C(=O)N1CCc1nc2ccccc2c(=O)n1CCCn1ccnc1 | 2 | 1 | 126 | 2
Cc1onc(-c2ccccc2Cl)c1C(=O)Nc1cccc2nsnc12 | -2 | 0 | 263*[fluorescence artefact?] | -10
O=C(O)CSc1nnnn1-c1ccc2c(c1)OCCO2 | / | -2 | / | /
CCOc1ccccc1C1CC(c2ccc(Br)cc2)Nc2nc(N)nn21 (configuration not stated) | -1 | 8 | 108 | -6
CN1CCc2c(sc3c2c(=O)n(-c2ccccc2)c2nnc(SCc4ccc(Cl)cc4)n32)C1 | 31 | 12 | 314* | 12
COc1ccc(-c2ccc(=O)n(CC(=O)N3CCN(c4ccccc4OC)CC3)n2)cc1 | -1 | 3 | 120 | -10
CCOC(=O)c1cc2sc(C)cc2n1CC(=O)N1CCOCC1 | -6 | -2 | 85 | -12
CCN(CC)S(=O)(=O)c1ccc(C(=O)NCc2ccc3c(c2)cc(C)n3C)cc1 | -1 | 7 | 141 | -7
CCOc1cc(NS(=O)(=O)c2ccccc2)c(OCC)cc1NC(=O)c1ccco1 | 24 | -1 | 88 | 26
CC(=O)c1c(C(C)=O)c(C)n(-c2ccc(C(=O)O)cc2)c1C | 5 | -2 | 106 | 20
CCS(=O)(=O)Nc1ccc(C(=O)CC2(O)C(=O)Nc3ccccc32)cc1 (configuration not stated) | -3 | 2 | 219*[fluorescence artefact?] | -4
Cc1cc(S(=O)(=O)Nc2ccc(C(=O)N3CCN(C(=O)c4ccco4)CC3)cc2)ccc1F | / | 1 | / | /
N#Cc1cc2cc3c(cc2nc1N1CCOCC1)OCO3 | / | 1 | / | /
c1ccc(Cc2nnc3sc(-c4ccco4)nn23)cc1 | 64*[fluorescence artefact?] | 9 | 74 | 59*
Cc1cccn2c(=O)c3cc(C(=O)NCc4ccco4)c(=N)n(CCc4ccccc4)c3nc12 | 93*[fluorescence artefact?] | / | 55 | 59*
COc1ccc(/C=N/Nc2ncc(-c3ccccc3)cn2)c(OC)c1 | 38 | 40* | 422*[fluorescence artefact?] | 27
COc1ccc(NC(=O)c2cccc(NC(=O)C3C4CC5OC(=O)C3C5C4)c2)c(OC)c1 (configuration not stated) | 1 | -1 | 119 | -2
COc1ccc(-c2cc3nnc(-c4ccccc4)nc3s2)cc1 | 63*[fluorescence artefact?] | 0 | 129 | 66*[fluorescence artefact?]
CCOC(=O)CC1=C(C(=O)OCC)C(c2ccc(C)o2)C(C#N)=C(N)O1 (configuration not stated) | -3 | 2 | 127 | -3
CCc1cc(=O)oc2cc(OCC(=O)N3CCc4ccccc43)ccc12 | 10 | / | 200*[fluorescence artefact?] | 4
COc1ccc(N2Cc3cccc(C(=O)O)c3C2=O)cc1 | 64* | 9 | 36 | 65*
SMILES | ERa coact inh | FAK inh | ERa SRC1 pot | ERb coact inh
CCOC(=O)c1c(C)oc2c1c(C(c1ccncc1)N1CCOCC1)c(O)c1ccccc12 (configuration not stated) | 68*[fluorescence artefact?] | 6 | 93 | 71*[fluorescence artefact?]
CN(C)c1nc2n(c(=O)n1)C(C#N)CS2 (configuration not stated) | -29 | 4 | 108 | 0
CN(C)c1ccc(C=Nc2ccc(N(C)C)cc2)cc1 | -21 | 7 | 78 | 58*[fluorescence artefact?]
CCOc1cc2[nH]c(=O)n(CC3CCC(C(=O)NC(C)CC)CC3)c(=O)c2cc1OCC (configuration not stated) | 6 | / | 107 | 2
Cc1ccsc1/C=N/NC(=O)c1sccc1C | / | 6 | / | /
NC(=O)c1oc2ccccc2c1NC(=O)c1nc2ccccc2s1 | 22 | -4 | 493* | 26
CN(c1ccccc1C(=O)Nc1ccc2c(c1)OCO2)S(C)(=O)=O | 48 | -4 | 62 | 53*[fluorescence artefact?]
Cc1cc(NC(=O)CN2CC3CC(C2)c2cccc(=O)n2C3)nc2c1c(=O)oc1ccccc12 (configuration not stated) | 61*[fluorescence artefact?] | / | 47 | 58*
Cc1ccc(Br)cc1S(=O)(=O)N1CCN(c2ccccc2)CC1 | / | -1 | / | /
CCOC(=O)c1cnc2ccc(OCC)cc2c1N1CCN(c2ccccc2)CC1 | 4 | -2 | 75 | -3
